# Test results: PubChem BioAssay (NCATS)
# Inconclusive results are not listed. A call without a number means that no potency is given here. Activity calls are given as the source filed them. Calls come from the whole dose curve; as a rule, active = well fitted curve in the direction sought with a large enough effect; inconclusive = small, poorly fitted or top-dose-only effect, or another doubt; inactive = no such curve, though single readings can be large; an effect the other way counts as inactive or inconclusive.
# Legend:
# [1] = test system: Zika virus NS2B-NS3 protease; assay: Primary screen GU AMC qHTS for Zika virus inhibitors (AID 1347154); note: nearly all actives have a fitted effect of over 70% in size
# In short: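 Unlinked Zika NS2B hydrophilic domain/NS3 protease domain noncovalent complex (25 nM final) in 10 mM Tris-HCl pH 8.0, 0.01% Tween 20, with AMC peptide substrate. Fluorescence (ex 340, em 450 nm) change over 15 min, room temperature; percent inhibition fitted to 4-parameter Hill equation.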
# [2] = Counterscreen qHTS for small molecule stabilizers of the endoplasmic reticulum resident proteome: GLuc-NoTag assay (AID 1508627); note: series mostly up to about 76 µM
# In short: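 Secreted GLuc lacking the SERCaMP modification is measured in SH-SY5Y cells exposed to compound for 19 h and then to thapsigargin (100 nM, 4 h) to deplete ER calcium; hits retested at 11 concentrations, up to 76.6 uM.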
# [3] = target: Cytochrome P450 3A4 (Homo sapiens) (UniProt P08684); assay: qHTS Assay for Inhibitors and Substrates of Cytochrome P450 3A4 (AID 884); note: series mostly up to about 57 µM; nearly all actives have a fitted effect of over 50% in size
# Sequence of Cytochrome P450 3A4 (Homo sapiens) (P08684 whole entry, looked up): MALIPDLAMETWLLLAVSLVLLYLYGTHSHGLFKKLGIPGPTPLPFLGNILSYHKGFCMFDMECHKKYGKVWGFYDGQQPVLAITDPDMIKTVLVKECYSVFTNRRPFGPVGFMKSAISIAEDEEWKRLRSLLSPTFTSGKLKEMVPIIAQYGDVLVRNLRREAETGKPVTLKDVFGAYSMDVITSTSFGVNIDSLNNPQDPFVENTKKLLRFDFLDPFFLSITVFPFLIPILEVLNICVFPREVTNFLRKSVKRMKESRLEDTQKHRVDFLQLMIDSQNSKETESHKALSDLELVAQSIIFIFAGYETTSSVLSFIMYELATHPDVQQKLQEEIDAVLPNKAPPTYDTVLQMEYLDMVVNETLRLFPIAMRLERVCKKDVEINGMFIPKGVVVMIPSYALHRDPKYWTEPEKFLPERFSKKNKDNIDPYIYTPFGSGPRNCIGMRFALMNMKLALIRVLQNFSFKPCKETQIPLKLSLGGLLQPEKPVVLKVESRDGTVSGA
# In short: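 Luminescent readout of luciferin produced by CYP3A4 (20 nM) dealkylation of Luciferin-PPXE, 25 uM (its KM). NADPH-driven reaction ran 60 min at RT after 10 min compound preincubation; data scaled to 57 uM ketoconazole as 100% inhibition.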
# [4] = Cell Viability qHTS for small molecule stabilizers of the endoplasmic reticulum resident proteome (AID 1508629); conditions: cell viability counter-screen, 100 nM thapsigargin for final 4 h;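 note: human SH-SY5Y neuroblastoma cells carrying the GLuc-SERCaMP reporter; compound exposure about 46 h in total before the viability read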
compound,measurement,setting,value
NC(=O)[C@H](Cc1ccccc1)NC(=O)[C@H](Cc1c[nH]c2ccccc12)NC(=O)[C@@H]1CCCN1C(=O)[C@@H](N)Cc1ccc(O)cc1,"activity change, negative = inhibition",[1],11.2% [at 6.83 µM] (inactive)
OC12C3C4CC5C6C4C1C6C(C53)N2CCc1cccc(F)c1 (configuration not stated),Potency,[1],inactive
same,Potency,[2],inactive
Cn1c2c(c3ccccc31)CCNCC2,Potency,[3],inactive
same,Potency,[1],inactive
same,Potency,[2],inactive
same,max response,[4],24.2% (inactive)
